Out of some 5,600 compounds screened, about 780 (14%) were called active. Inconclusive results (about 3%) are left out. Only a sample is shown. A number with no mark means an inactive call.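 How the source made its calls: active means mean signal decrease across replicates above about 35% based on untreated-well scatter, with enough replicates individually passing (limit read from the data); inconclusive means no rule stated though some were filed; inactive means the rest.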

This experiment in a line: cytotoxicity in mouse NIH/3T3 fibroblasts, confirmation, cytotoxicity control for T. cruzi proliferation inhibitor project, cell-based, cherry-pick, single point (AID 651742).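 Further: 0% = median of neutral control wells and 100% = median of positive control wells.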 Particulars: NIH/3T3 viability, CellTiter-Glo ATP luminescence, 90 h; at 8.35 µM; active compounds read high.
For the molecule `COc1ccc(-c2ccc([C@H]3[C@H](CO)N4CCCCN(C(=O)Cc5ccncc5)C[C@@H]34)cc2)cc1`, the cytotoxicity (signal decrease) is 17.6%.
For `O=C(Cc1cccnc1)N1CCCCN2[C@@H](CO)[C@H](c3ccc(C#CC4CCCC4)cc3)[C@@H]2C1` the value was 23.3%.
With `COc1ccc(C#Cc2ccc([C@H]3[C@H](CO)N4CCCCN(C(=O)Cc5ccccc5)C[C@@H]34)cc2)cc1`, the cytotoxicity (signal decrease) was 58.2% (active).
Take `O=C(Cc1ccccn1)N1CCCCN2[C@@H](CO)[C@@H](c3ccc(C#Cc4ccccc4)cc3)[C@@H]2C1`: the cytotoxicity (signal decrease) was 33.5%.
Turning to `C/C=C/c1ccc([C@H]2[C@H](CO)N3CCCCN(C(=O)Cc4ccncc4)C[C@@H]23)cc1`, the cytotoxicity (signal decrease) was 11.1%.
